# Test results published in the supplement of paper PMC4022240.
# ± gives the standard deviation.
# T1: HaloTag-ATRX ADD domain (163-292)
# T1 chain: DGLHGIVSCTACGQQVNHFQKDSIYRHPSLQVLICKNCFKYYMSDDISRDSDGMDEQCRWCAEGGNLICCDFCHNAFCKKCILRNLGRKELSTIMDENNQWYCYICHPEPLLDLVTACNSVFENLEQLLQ
# B1: H3 112-124 I H A Kac R V T I M P K D I (peptide)
# chain: IHAKRVTIMPKDI
# B2: H3 112-124 I H A Kme Rcit V T I M P K D I (peptide)
# chain: IHAKRVTIMPKDI
# B3: H3 112-124 I H A Kme Rme V T I M P K D I (peptide)
# chain: IHAKRVTIMPKDI
# B4: H3 112-124 I H A Kme R V T I M P K D I (peptide)
# chain: IHAKRVTIMPKDI
# B5: H3 112-124 I H A Kme R V T I M P Kme2 D I (peptide)
# chain: IHAKRVTIMPKDI
# Assays:
# Assay in all cases: peptide microarray binding signal (635 nm), min-max normalized on array (fraction of array maximum); higher = stronger binding
# Conditions in all cases: peptide region: H3 112-124
# [1] = target: T1, HaloTag-ATRX ADD domain (163-292)
# How it was run: (§1)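 Two probe formats were used for 1 h at 4°C: biotin-labelled HaloTag reader fusions (10 nM to 1 μM) with streptavidin-Alexa Fluor 647, and rabbit histone antibodies (1:10,000 to 1:2,000) with anti-rabbit Alexa 647. Both were applied to nitrocellulose arrays of histone 13-mer peptide–cellulose conjugates printed in triplicate with a Cy3 tracer and blocked overnight at 4°C. Signal was read at 635 nm and misprints at 532 nm on an Axon GenePix 4000B. Binding signal is expressed as the triplicate-spot mean intensity, min-max scaled for each library.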
# [2] = target: HaloTag-ING2 PHD (mouse Ing2 200-280)
# How it was run: as §1
# [3] = target: anti-H3K4me3 antibody ab8580
# How it was run: as §1
# [4] = target: anti-H3K9me3 antibody ab8898
# How it was run: as §1
# [5] = peptide modifications: H3K115ac, binder concentration: 1:2,000 dilution
# [6] = peptide modifications: H3K115ac, binder concentration: 1:10,000 dilution
# [7] = peptide modifications: H3K115me1 H3R116cit, binder concentration: 1:2,000 dilution
# [8] = peptide modifications: H3K115me1 H3R116cit, binder concentration: 1:10,000 dilution
# [9] = peptide modifications: H3K115me1 H3R116me1, binder concentration: 1:2,000 dilution
# [10] = peptide modifications: H3K115me1 H3R116me1, binder concentration: 1:10,000 dilution
# [11] = peptide modifications: H3K115me1, binder concentration: 1:2,000 dilution
# [12] = peptide modifications: H3K115me1, binder concentration: 1:10,000 dilution
# [13] = peptide modifications: H3K115me1 H3K122me2, binder concentration: 1:2,000 dilution
# [14] = peptide modifications: H3K115me1 H3K122me2, binder concentration: 1:10,000 dilution
binder,measurement,setting,value
B1,peptide microarray binding signal,"[1]; peptide modifications: H3K115ac, binder concentration: 50 nM",0.0131 ± 0.00019
same,peptide microarray binding signal,"[1]; peptide modifications: H3K115ac, binder concentration: 500 nM",0.0422 ± 0.0053
same,peptide microarray binding signal,"[2]; peptide modifications: H3K115ac, binder concentration: 10 nM",0.0158 ± 0.0028
same,peptide microarray binding signal,"[2]; peptide modifications: H3K115ac, binder concentration: 100 nM",0.0152 ± 0.00051
same,peptide microarray binding signal,[3]; [5],0.00323 ± 0.00038
same,peptide microarray binding signal,[3]; [6],0.00228 ± 0.00013
same,peptide microarray binding signal,[4]; [5],0.00832 ± 0.00014
same,peptide microarray binding signal,[4]; [6],0.00329 ± 0.00029
B2,peptide microarray binding signal,"[1]; peptide modifications: H3K115me1 H3R116cit, binder concentration: 50 nM",0.00947 ± 0.0002
same,peptide microarray binding signal,"[1]; peptide modifications: H3K115me1 H3R116cit, binder concentration: 500 nM",0.0238 ± 0.00041
same,peptide microarray binding signal,"[2]; peptide modifications: H3K115me1 H3R116cit, binder concentration: 10 nM",0.0192 ± 0.00041
same,peptide microarray binding signal,"[2]; peptide modifications: H3K115me1 H3R116cit, binder concentration: 100 nM",0.037 ± 0.0012
same,peptide microarray binding signal,[3]; [7],0.00225 ± 5.2e-05
same,peptide microarray binding signal,[3]; [8],0.00434 ± 0.00036
same,peptide microarray binding signal,[4]; [7],0.00249 ± 6.3e-05
same,peptide microarray binding signal,[4]; [8],0.00248 ± 5.9e-05
B3,peptide microarray binding signal,"[1]; peptide modifications: H3K115me1 H3R116me1, binder concentration: 50 nM",0.0108 ± 0.00023
same,peptide microarray binding signal,"[1]; peptide modifications: H3K115me1 H3R116me1, binder concentration: 500 nM",0.0356 ± 0.0019
same,peptide microarray binding signal,"[2]; peptide modifications: H3K115me1 H3R116me1, binder concentration: 10 nM",0.0466 ± 0.0022
same,peptide microarray binding signal,"[2]; peptide modifications: H3K115me1 H3R116me1, binder concentration: 100 nM",0.0304 ± 0.0046
same,peptide microarray binding signal,[3]; [9],0.00891 ± 0.0021
same,peptide microarray binding signal,[3]; [10],0.00593 ± 0.0011
same,peptide microarray binding signal,[4]; [9],0.00746 ± 0.0012
same,peptide microarray binding signal,[4]; [10],0.00646 ± 0.00037
B4,peptide microarray binding signal,"[1]; peptide modifications: H3K115me1, binder concentration: 50 nM",0.00774 ± 0.00015
same,peptide microarray binding signal,"[1]; peptide modifications: H3K115me1, binder concentration: 500 nM",0.0198 ± 0.0023
same,peptide microarray binding signal,"[2]; peptide modifications: H3K115me1, binder concentration: 10 nM",0.00668 ± 0.00016
same,peptide microarray binding signal,"[2]; peptide modifications: H3K115me1, binder concentration: 100 nM",0.0314 ± 0.0099
same,peptide microarray binding signal,[3]; [11],0.00168 ± 0.00023
same,peptide microarray binding signal,[3]; [12],0.001997 ± 1.8e-05
same,peptide microarray binding signal,[4]; [11],0.0034 ± 0.00038
same,peptide microarray binding signal,[4]; [12],0.00236 ± 0.00015
B5,peptide microarray binding signal,"[1]; peptide modifications: H3K115me1 H3K122me2, binder concentration: 50 nM",0.00423 ± 4.3e-05
same,peptide microarray binding signal,"[1]; peptide modifications: H3K115me1 H3K122me2, binder concentration: 500 nM",0.00881 ± 0.00019
same,peptide microarray binding signal,"[2]; peptide modifications: H3K115me1 H3K122me2, binder concentration: 10 nM",0.0148 ± 0.0012
same,peptide microarray binding signal,"[2]; peptide modifications: H3K115me1 H3K122me2, binder concentration: 100 nM",0.0263 ± 0.0033
same,peptide microarray binding signal,[3]; [13],0.0016 ± 6.6e-05
same,peptide microarray binding signal,[3]; [14],0.001826 ± 1.7e-05
same,peptide microarray binding signal,[4]; [13],0.00125 ± 6.5e-05
same,peptide microarray binding signal,[4]; [14],0.00133 ± 2.3e-05
